Assay outcomes: PubChem BioAssay, National Center for Advancing Translational Sciences (NCATS)
TDP1 cell CPT = qHTS for Inhibitors of human tyrosyl-DNA phosphodiesterase 1 (TDP1): qHTS in cells in presence of CPT; Potency, µM (top dose mostly 46.2 µM), for inactives: at the top dose activity change, negative = growth inhibition, actives largely listed as inhibitors; 420,000 tested, 12% active; chicken DT40 Tdp1-/-;hTDP1 cells + 20 nM CPT, ATP luminescence, 48 h; also: potency is read from the fitted curve at half-maximal effect; % is scaled to controls: 0 for no effect and ±100 for the full control effect; nearly all actives have a fitted effect of over 55% in size
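Chicken DT40 Tdp1-/- cells complemented with human TDP1, 400 cells/well, exposed to compounds plus 20 nM camptothecin for at least 48 h at 37 C; viability read as ATP content by CellTiter-Glo luminescence.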
TDP1 cell noCPT = qHTS for Inhibitors of human tyrosyl-DNA phosphodiesterase 1 (TDP1): qHTS in cells in absence of CPT. 420,000 tested, 15% active. Potency, µM (series often up to 46.2 µM), without a hit: at the top dose activity change, negative = growth inhibition, actives largely listed as inhibitors. DT40 Tdp1-/- hTDP1 cells, no CPT, ATP luminescence, 48 h; also: potency is read from the fitted curve at half-maximal effect; % is scaled to controls: 0 for no effect and ±100 for the full control effect; nearly all actives have a fitted effect of over 55% in size
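Chicken DT40 Tdp1-/- cells complemented with human TDP1, screened without camptothecin (DMSO vehicle only), 400 cells/well. Compounds pin-transferred, cells incubated at 37 °C for at least 48 hr. Growth read as ATP-dependent luminescence (CellTiter-Glo, 30 min at RT).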
BCR signal inh = qHTS Assay to Find Inhibitors of Chronic Active B-Cell Receptor Signaling; AID 493014, 2011; Potency, µM (doses to about 46.1 µM), for inactives: top-dose activity change, negative = inhibition, most hits filed as inhibitors; ABC-DLBCL IkBa-CBG/CBR reporter, luminescence ratio, 4 h; 340,000 tested, 0.05% active; active = well fitted inhibition curve with a large enough effect in the signal ratio, with a control signal flat, not every such curve was filed as active; inconclusive = small, poorly fitted or top-dose-only effect, or effect the other way, or a change in a side signal; the % refers to the signal ratio;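 also: potency is read from the fitted curve at half-maximal effect; plate controls were basal doxycycline-induced cells for no effect and cells given 10 µM MG132 for full effect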
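Doxycycline induced both beetle luciferases in TMD8 lymphoma cells; IKK-driven degradation limits the IkappaBalpha-fused green signal, while red luminescence normalises for cell number and nonspecific effects. Compounds tested up to 46 uM, 4 hrs.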
SW480 rerep = A quantitative high throughput screen for small molecules that induce DNA re-replication in SW480 colon adenocarcinoma cells; SW480 DNA re-replication, Hoechst DNA content imaging, 48 h; Potency, µM (doses to about 46.1 µM), inactives show top-dose re-replication activation, hits mostly activators; 340,000 tested, 1.8% active; also: potency is read from the fitted curve at half-maximal effect; % of control where 0% means no effect; nearly all actives have a fitted effect of over 55% in size
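Per well, 250 cells were exposed to pinned compound for 48 hr. Nuclear DNA was visualised with Hoechst (40 min, 37 C) and total object intensity recorded by fluorescence scanning.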
MCF10A rereplic = A quantitative high throughput screen for small molecules that induce DNA re-replication in MCF 10a normal breast cells; MCF 10A DNA re-replication, Hoechst nuclear intensity, 48 h; Potency, µM (highest dose often 46.1 µM), without a hit: top-dose activity, positive = re-replication, usual class: activators; AID 624296, 2012; 350,000 tested, 2.9% active; also: potency is read from the fitted curve at half-maximal effect; % of control where 0% means no effect; nearly all actives have a fitted effect of over 50% in size
IL1B secr inh = qHTS for Inhibitors of Inflammasome Signaling: IL-1-beta AlphaLISA Primary Screen | THP-1 LPS/ATP IL-1B secretion, AlphaLISA, 16 h; hits give low values | activity change, % at 57.5 µM | 360,000 tested, 4.7% active | AID 743279, 2014; in the data active = activity change below about -50%; inconclusive = mostly about -30% to -49%; also: % is scaled to controls: 0 for no effect and ±100 for the full control effect
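THP-1 cells pretreated 1 hr with compounds (up to 57.5 uM final), then stimulated with LPS (250 ng/mL final) plus ATP (1.25 mM final); secreted IL-1B measured by AlphaLISA after 16 hr, decreased signal indicating inhibition.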
An asterisk follows results filed as active; ? = inconclusive; . = no result given; [ ] = dose if it differs, or a comment. Only some compounds are listed: those with a hit (about 19% of all), similar ones and a draw of the others. Unless noted, calls follow the shape of the dose curve; as a rule, active = well fitted curve in the direction sought with a large enough effect; inconclusive = small, poorly fitted or top-dose-only effect, or another doubt; inactive = no such curve, though single readings can be large; an effect the other way counts as inactive or inconclusive.

SMILES | TDP1 cell CPT | TDP1 cell noCPT | BCR signal inh | SW480 rerep | MCF10A rereplic | IL1B secr inh
COc1ccc(-n2c(=O)c(-c3cccs3)nc3cnc(Nc4cccc(OC)c4)nc32)cc1 | -14.8% | 23.1µM* | . | . | . | .
O=C1N[C@H](Cc2ccccc2)COC(=O)[C@H](Cc2ccc(F)cc2)CC/C=C/C[C@H]1CC(=O)N(CCO)Cc1ccccc1 | ? | 23.1µM* | ? | 13.2% | 18.7% | 0.0
Cc1ccc(CN(Cc2ccco2)C(=O)c2ccc(OCC(C)C)cc2)cc1 | ? | 16.4µM* | . | . | . | .
COc1cc(/C(C)=N/N2CCN(c3ccccc3OC)CC2)ccc1O | -9.7% | 8.6% | ? | -32.7% | 3.66µM* | -0.2
COC(=O)C1=CN(c2ccc(C(C)(C)C)cc2)C(N)=C(C#N)C1c1ccc(OC)cc1 (stereo not drawn) | ? | ? | . | . | . | -13.3
CCOc1cc2nc3c4ccccc4n(C)c3nc2cc1OCC | ? | ? | 0.6% | ? | ? | 0.0
O=[N+]([O-])c1c(C(Cl)Cl)nn(-c2ccc(Cl)cc2)c1N1CCCCC1 | ? | 16.4µM* | 5.8% | -1.4% | ? | -0.3
O=C(CSc1nccn1Cc1ccc(F)cc1)Nc1ccc2c(c1)OCCO2 | -6.7% | -1.2% | . | . | . | .
COc1ccc(CNCCC(c2ccc3c(c2)OCO3)c2ccccc2OC)cc1 (stereo not drawn) | 6.51µM* | 2.91µM* | . | . | . | .
COc1ccc(S(=O)(=O)Nc2cccc3c2O[C@H](CN(C)C(=O)Nc2ccccc2)[C@@H](C)CN([C@H](C)CO)C3=O)cc1 | 2.7% | -23.3% | 6.4% | -12.8% | -56.3% | -2.0
O=C(CCOc1ccccc1)Nc1ccnn1C1CCN(CCc2ccccc2)CC1 | ? | -25.5% | -0.4% | 1.3% | 5.4% | -51.5*
O=C(N/N=C/c1ccc(-c2cccc(C(F)(F)F)c2)o1)c1ccccc1Br | -29.2% | ? | -1.9% | -3.1% | 0.4% | -12.9
Cc1noc(C)c1S(=O)(=O)N1CCC(C(=O)c2ccccc2)CC1 | 1.8% | -6.3% | 2.2% | -13.5% | 3.9% | 21.0
Brc1ccc2ncnc(Nc3cccc4ccccc34)c2c1 | ? | ? | -20.9% | 12.2% | 1.0% | -80.2*
COc1ccccc1C(=O)Nc1c(C(=O)c2ccccc2)oc2ccccc12 | 18.4µM* | ? | . | . | . | .
O=C(/C=C/c1ccco1)Nc1ccc2c(c1)OCCO2 | -16.3% | -17.1% | ? | 7.4% | 10.3% | -70.3*
CC(C)(C)NC(=O)C(c1cc2ccccc2o1)n1c(=O)c(-c2ccco2)nc2ccccc21 (stereo not drawn) | ? | ? | . | . | . | -3.4
C[C@@]12CCC=C[C@H]1[C@H](c1ccc3ccccc3c1)N(Cc1ccccc1)C2=O | ? | ? | ? | 3.7%[9.22 µM] | ? | 5.9
CCOc1ccc(CCNC(=O)c2cc(-c3ccccc3)c(N3CCOCC3)s2)cc1OCC | ? | 3.26µM* | ? | -3.9% | 1.9% | 13.0
COc1ccc(S(=O)(=O)N2CCCCC2)cc1NC(=O)c1ccc2ccccc2n1 | 14.6µM* | 13µM* | -0.1% | -1.2% | 13.7% | -3.5
CC(=O)n1c2c(c3ccccc31)OC(N)=C(C#N)C2c1cccc(Cl)c1Cl (stereo not drawn) | 14.6µM* | 7.31µM* | ? | ? | ? | 20.1
N/N=C(/Cc1nc2ccccc2[nH]1)c1ccc([N+](=O)[O-])cc1 | 25.9µM* | ? | ? | -2.7% | -2.3% | -5.8
O=C(NCCCc1ccc(F)cc1)C1CCC(=O)N(CCCN2CCCC2=O)C1 (stereo not drawn) | 5.9% | -16.2% | 6.8% | 0.4% | 11.7% | -9.8
COCCN1C=C(C(=O)OC)C(c2ccc3c(c2)OCO3)C(C(=O)OC)=C1 | -6.6% | -5.1% | -1.2% | 0.1% | -21.5% | 21.1
COc1ccccc1CCNC(=O)CSc1nc(=O)[nH]c2c1CCC2 | 7.7% | -7.9% | 7.3% | 1.2% | -0.2% | 8.5
SMILES | TDP1 cell CPT | TDP1 cell noCPT | BCR signal inh | SW480 rerep | MCF10A rereplic | IL1B secr inh
Cc1cc(C)cc(NC(=S)N2CCC(c3nc4ccccc4s3)CC2)c1 | ? | -26.0% | 4.8% | -5.4% | -5.2% | -1.5
Cc1ccc(NC(=O)Cn2c(=O)c3cccn3c3ccccc32)c(Cl)c1 | ? | -10.9% | -13.9% | ? | ? | ?
CC1=C(C(=O)N(C(C)C)C(C)C)CC(CC(=O)NCc2cccc3ccccc23)C(=O)N1CCC1=CCCCC1 (stereo not drawn) | ? | ? | . | . | . | -80.3*
COC(=O)c1ccc(NC(=O)CSc2ncc3c(n2)-c2cc(Cl)ccc2N(Cc2ccccc2)S3(=O)=O)cc1 | ? | 20.6µM* | . | . | . | .
COc1ccc(F)cc1COc1nc(C)nc2ccccc12 | ? | 18.4µM* | 4.6% | 1.0% | 3.5% | 11.8
CCOC(=O)c1cc2c(=O)n3ccccc3nc2n(CCOC)c1=NC(=O)c1ccncc1 | ? | ? | 0.8% | -3.3% | 4.2% | 1.0
Cc1nn(Cc2ccccc2Cl)c2sc(C(=O)NCc3ccc4c(c3)OCO4)cc12 | ? | ? | ? | 18.4% | 2.5% | -11.9
CC(=O)c1ccc(NC(=O)CSc2nccn2C2CCCC2)cc1 | ? | ? | -6.9% | . | . | .
CCOC(=O)c1c(C)[nH]c(CCC(=O)NCc2ccc(N(C)C)cc2)c1C | ? | 18.4µM* | . | . | . | .
COC(=O)c1[nH]c2ccc(C)cc2c1NC(=O)Nc1ccc(OC)cc1 | 0.7% | -5.6% | ? | 19.6% | -7.9% | 16.9
CCOC(=O)c1nnc(-c2ccc(C)cc2)nc1Oc1ccccc1Cl | ? | ? | ? | ? | 2.31µM* | ?
CN(Cc1ccccc1)C(=O)c1[nH]cnc1C(=O)Nc1ccc(Cl)cc1 | ? | 23.1µM* | ? | -0.4% | -4.9% | -27.6
COc1cc(OC)c2nc(-c3cc4c(c(OC)c3)OCCN(Cc3cn(C)nc3C)C4)cc(C)c2c1 | -6.5%[9.04 µM] | ? | . | . | . | .
Cc1ccc(C(C)C)c(OCC(=O)Nc2ccc(N3CCOCC3)cc2N2CCOCC2)c1 | 23.1µM* | 18.4µM* | -1.2% | -1.6% | ? | -1.2
O=C(Nc1ccc(C(F)(F)F)cn1)Nc1cccs1 | 0.5% | 8.3% | 9.4% | -11.3% | 0.4% | 1.3
O=C1NCCSC1c1ccccc1 (stereo not drawn) | -4.3% | 4.2% | . | -24.3% | ? | -5.2
